# PubChem BioAssay AID1986 (Sanford-Burnham Center for Chemical Genomics, 2009)
# The campaign covered roughly 290,000 compounds. About 890 (0.31%) were called active. Cut-off read from the data, not from the text of the source: active = inhibition mostly above about 52% (no sharp cut-off); inactive = mostly below about 76%. Many of the other results were omitted from the sample, so actives are more common in it than they were.
# Test: inhibitors of HIV fusion peptide binding, primary screen, biochemical, uHTS, fluorescence dequenching (AID 1986)
# Settings: cell-free peptide binding, 30 min, stronger effect = higher value
SMILES,inhibition (at 20 µM),"inhibition (measured here: repeat confirmation average inhibition, at 18.6 µM) [%]"
COc1ccccc1NC(=O)C(C)OC(=O)C1CC(=O)N(c2ccc3c(c2)OCCO3)C1 (centres undefined),1.1% (inactive),
COc1ccc(CCNC2CC(=O)N(CCc3ccccc3)C2=O)cc1 (centres undefined),0.5% (inactive),
COc1ccccc1-n1c(C)cc(/C=C2/C(=N)N3C(=NC2=O)SN=C3S(C)(=O)=O)c1C,58.1% (inactive),36.2
COC(=O)Nc1nnc(-c2ccccc2Cl)s1,-1.6% (inactive),
NC(=O)c1sc2nnc(-c3ccccc3)c(-c3ccccc3)c2c1N,1.6% (inactive),
Cc1ccc2nc(N/C(=N/S(=O)(=O)c3ccc(F)cc3)c3ccccc3)sc2c1,8.2% (inactive),
Cc1cccc(C2=N/C(=C\c3cccs3)C(=O)O2)c1,4.7% (inactive),
CC1=Nc2nc(N3CCCCC3)c(C#N)c3c4c(nc(c23)N1)N(c1ccc(C(C)C)cc1)C(=O)C4,63.9% (active),
C/C=C(\C)CN1CCN(c2ccccc2F)CC1,-0.4% (inactive),
COc1ccc(-c2cc(CCCC(=O)N3CCN(c4ccc(OC)cc4)CC3)no2)cc1,-1.3% (inactive),
COc1ccccc1/C=c1\sc2nc(-c3ccco3)nn2c1=O,36.3% (inactive),
O=C(O[C@@H]1OC2COC(=O)c3cc(O)c(O)c(O)c3-c3c(cc(O)c(O)c3O)C(=O)O[C@@H]([C@H]1O)[C@@H]2O)c1cc(O)c(O)c(O)c1,31.6% (inactive),
CC1=NOC(=O)/C1=C/c1ccc(O)cc1,0.5% (inactive),
CCOC(=O)N1CCc2c(sc3ncn(C)c(=O)c23)C1,-2.6% (inactive),
COc1ccc(CC(=O)Nc2cc(C)c3c(=O)oc4ccccc4c3n2)cc1,-0.2% (inactive),
COc1ccccc1C(=O)Nc1ccccn1,0.9% (inactive),
CCOC(=O)C(=CNc1ccc(C(F)(F)F)cc1Cl)C(=O)OCC,0.9% (inactive),
CCN(CC)C(=O)Cn1cc(S(=O)(=O)CC(=O)Nc2cc(OC)ccc2OC)c2ccccc21,-1.7% (inactive),
O=C(Nc1ccccc1)c1ccccc1NS(=O)(=O)c1ccc(Cl)s1,28.5% (inactive),
Cc1cccc(C)c1Nc1nnc(SCC(=O)c2ccc3c(c2)NC(=O)CO3)s1,0.2% (inactive),

SMILES,inhibition (at 20 µM),"inhibition (measured here: repeat confirmation average inhibition, at 18.6 µM) [%]"
O=C(NC(=S)Nc1ccc(CN2CCCCC2)cc1)c1ccco1,0.8% (inactive),
O=C(O)c1ccc(-n2ncc3c2/C(=C/c2cccc([N+](=O)[O-])c2)CC3)cc1,66.7% (active),
CCCOc1cc(C)c(S(=O)(=O)n2ccc(C)n2)cc1C,1% (inactive),
Cc1c2ccccc2nc2c(F)c(NC(C)C)c(F)c(F)c12,36.2% (inactive),
COc1ccc(C(=O)NC2CCCCCC2)cc1OC1CCN(C(C)=O)CC1,0% (inactive),
Cc1cc(C)c(C)c(S(=O)(=O)N2CCNCC2)c1C,0.3% (inactive),
COc1cc(-n2nnnc2SC)c(OC)cc1Cl,2.2% (inactive),
Cc1ccc(-c2csc(NCCn3c(C(F)(F)F)nc4ccccc43)n2)cc1,1.7% (inactive),
O=C(NN1C(=O)/C(=C/C=C/c2ccco2)SC1=S)c1ccncc1,68.5% (active),
COC(=O)c1sc(N2C(=O)C(O)=C(C(=O)c3ccc(C)o3)C2c2ccc(OC)c(OC)c2)nc1C (centres undefined),15.3% (inactive),
CC(C)N1C(=O)S/C(=C\c2ccc(-c3ccc(Cl)c(C(=O)O)c3)o2)C1=O,24.7% (inactive),
COc1ccc(NS(=O)(=O)c2cccc(NC(=O)NC3CCCCC3)c2)cc1,2% (inactive),
CC(C)=C1C(=O)NN(c2ccc(C)c(Cl)c2)C1=O,66.4% (active),
CN(C)/C=C(/C(=O)c1ccc(Cl)c(Cl)c1)S(C)(=O)=O,0.6% (inactive),
CC(C)C(=O)Nc1ccc([N+](=O)[O-])cc1Br,1.2% (inactive),
CCOCCCNC(=O)/C(C#N)=C/c1ccc(C)o1,-0.3% (inactive),
COc1ccc(/C=C2\OC(=S)N(C)C2=O)cc1,-1.3% (inactive),
Cc1cccc(N=Nc2c(O)[nH]c3ccc(Br)cc23)c1,13.9% (inactive),
CC(Sc1ccccc1)C(=O)NCCc1ccccc1 (centres undefined),0.1% (inactive),
COc1ccc(OC)c(C(=O)c2c(C)oc3cc([N+](=O)[O-])c(O)c([N+](=O)[O-])c23)c1,-0.7% (inactive),

SMILES,inhibition (at 20 µM),"inhibition (measured here: repeat confirmation average inhibition, at 18.6 µM) [%]"
COc1ccc2cc3[n+](cc2c1OC)CCc1cc2c(cc1-3)OCO2,-1.4% (inactive),
Clc1ccc(Cn2c(/C=C/c3ccco3)nc3ccccc32)cc1,58.4% (active),
CC(=O)Sc1nc(-c2ccccc2)[nH]c1S(=O)(=O)c1ccc(C)cc1,60.7% (active),
COc1cc(NC(=O)C2CC(=O)NC3=C2C(=O)CCC3)c(OC)cc1Cl (centres undefined),-1.9% (inactive),
CC(C)(C)c1ccc(-c2nnc3sc(-c4ccncc4)nn23)cc1,-2.8% (inactive),
Cc1nc2ccc(S(=O)(=O)Nc3cc(-c4nc5cccnc5s4)ccc3C)cc2s1,3.9% (inactive),
C=Cc1ccc(C(=O)NC2CCCN(Cc3ccccc3F)C2)cc1 (centres undefined),1.1% (inactive),
CCCN1C(=O)/C(=C/c2c(N3CCNC(=O)C3CC(=O)OC)nc3c(C)cccn3c2=O)SC1=S (centres undefined),148% (inactive),
CCOC(Cn1c(SCc2cc(C(C)=O)ccc2OC)nc2ccccc2c1=O)OCC,3.3% (inactive),
O=C(Nc1cc(C(=O)N2CCCC2)ccc1N1CCCC1)c1ccccc1F,2.6% (inactive),
CC(CNC(=O)CCS(=O)(=O)c1cc2c(cc1Cl)NC(=O)CO2)c1ccccc1 (centres undefined),-0.3% (inactive),
c1ccc(CCn2nnnc2CN2CCc3ccccc32)cc1,1.1% (inactive),
NC(=O)c1c(Nc2nc3c(F)cccc3s2)sc2c1CCCC2,59.5% (active),
COc1ccc(NC(=O)CCCN2C(=O)/C(=C\c3ccco3)SC2=S)cc1,33.7% (inactive),
O=C(c1cc(S(=O)(=O)N2CCCCC2)ccc1Cl)N1CCOCC1,0.1% (inactive),
O=c1cc(O)c2sc(Nc3ccc(F)c(Cl)c3)nc2[nH]1,51.4% (active),
CCOc1ccc(-n2c(C)cc(/C=C3/C(=N)N4C(=NC3=O)SN=C4S(C)(=O)=O)c2C)cc1,66.6% (active),
N#C/C(=C/c1ccc(N2CCOCC2)o1)C(=O)NC1CCCCC1,80.5% (active),
